# PubChem BioAssay
# Calls of active or inactive are those of the source.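 How the source made its calls, unless noted: active means inhibition of the reporter signal at or above 50%; inactive means inhibition below 50%.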
# What was measured:
# [1] = inhibitors of TNFa-induced NFkB p65 translocation, primary screen, imaging, HUVEC, MLSMR starter and 10KST1 sets (AID 438;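 active means inhibition above 20% together with a positive visual image hit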;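 further: compound added about 3h40 before a 20 min TNFalpha stimulation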;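 on inhibition: signal is the nuclear over cytoplasmic p65 intensity ratio per well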); conditions: HUVEC TNFa-induced p65 nuclear translocation; cell count: measured here: nuclei count (cytotoxicity indicator), at 2.08 µM; inhibition: at 2 µM, stronger effect = higher value, 0% TNFa-plus-vehicle, 100% no-TNFa wells
# [2] = inhibitors of mutant huntingtin aggregation, primary screen, imaging, exon1htt(103Q)mCFP cells, high-content imaging (AID 483;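 active means visual image review flags a hit and inhibition of aggregation exceeds 20%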;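 further: compound exposure lasted 3 days before fixation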;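 on nuclei count: percent of the per-plate median nuclei count of sample wells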); conditions: exon1htt(103Q)mCFP cell line, aggregate imaging, at 2 µM; inhibition of aggregation: stronger effect = higher value; nuclei count: measured here: cell count, toxicity
# [3] = inhibitors of E-selectin induction by TNFa, primary screen, imaging, HUVEC, immunofluorescence, MLSMR starter and 10KST1 sets (AID 487;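 active means visually confirmed hit in the image check and inhibition above 20%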;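 on inhibition: signal is fraction of cell area covered by stained E-selectin grains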;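 on nuclei count: 100% = median nuclei count of all wells on the same plate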); conditions: HUVEC TNFalpha-induced E-selectin immunofluorescence imaging, at 2 µM; inhibition: stronger effect = higher value; nuclei count: measured here: cell number, toxicity
# [4] = biological target: Voltage-gated potassium channel subunit beta-2 (Rattus norvegicus) (UniProt P62483); assay: KvBeta enzyme negative modulators, primary screen, biochemical, NADPH fluorescence (AID 622;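 active means fluorescence slope higher than the sample average by over 3 SD, cut at about -0.22 in these data, passing the limit was not always enough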;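 further: slope of raw intensity against log time taken from 70 to 1610 s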); conditions: recombinant KvBeta, 4-cyanobenzaldehyde reduction, at 10 µM, stronger effect = higher value
# Sequence of Voltage-gated potassium channel subunit beta-2 (Rattus norvegicus) (P62483 whole entry, looked up): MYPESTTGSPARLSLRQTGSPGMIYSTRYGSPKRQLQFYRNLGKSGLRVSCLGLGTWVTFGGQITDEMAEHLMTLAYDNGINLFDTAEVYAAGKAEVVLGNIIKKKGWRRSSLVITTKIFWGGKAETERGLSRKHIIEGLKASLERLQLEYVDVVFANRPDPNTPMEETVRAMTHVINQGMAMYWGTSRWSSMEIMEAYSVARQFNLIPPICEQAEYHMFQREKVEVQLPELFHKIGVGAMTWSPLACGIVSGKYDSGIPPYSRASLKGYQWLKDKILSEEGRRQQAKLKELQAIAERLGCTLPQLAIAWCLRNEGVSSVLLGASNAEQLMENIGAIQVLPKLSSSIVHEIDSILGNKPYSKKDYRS
# [5] = biological target: Voltage-gated potassium channel subunit beta-2 (Rattus norvegicus) (UniProt P62483); assay: KvBeta positive modulators, primary screen, biochemical, NADPH fluorescence (AID 623;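 active means NADPH fluorescence slope more negative than the mean of all samples by about 3 SD, 99.7% confidence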;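 further: fluorescence intensity change per second fitted from 20 to 320 s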); conditions: Recombinant KvBeta, NADPH fluorescence decrease slope, 10 min; at 10 µM; stronger effect = lower value
# [6] = biological target: Alpha-2C adrenergic receptor (Homo sapiens) (UniProt P18825); assay: modulators of alpha2C/GIRK thallium flux, primary screen, cell-based, HEK293 alpha2C/GIRK1/2 (AID 624;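 active means fluorescence slope after compound addition differing from the mean of all screened samples at 99.7% confidence, in either direction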;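 further: slope of fluorescence ratio to pre-addition baseline per second over 15 to 24 s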); conditions: thallium flux BTC fluorescence, at 10 µM, actives lie on both sides
# Sequence of Alpha-2C adrenergic receptor (Homo sapiens) (P18825 whole entry, looked up): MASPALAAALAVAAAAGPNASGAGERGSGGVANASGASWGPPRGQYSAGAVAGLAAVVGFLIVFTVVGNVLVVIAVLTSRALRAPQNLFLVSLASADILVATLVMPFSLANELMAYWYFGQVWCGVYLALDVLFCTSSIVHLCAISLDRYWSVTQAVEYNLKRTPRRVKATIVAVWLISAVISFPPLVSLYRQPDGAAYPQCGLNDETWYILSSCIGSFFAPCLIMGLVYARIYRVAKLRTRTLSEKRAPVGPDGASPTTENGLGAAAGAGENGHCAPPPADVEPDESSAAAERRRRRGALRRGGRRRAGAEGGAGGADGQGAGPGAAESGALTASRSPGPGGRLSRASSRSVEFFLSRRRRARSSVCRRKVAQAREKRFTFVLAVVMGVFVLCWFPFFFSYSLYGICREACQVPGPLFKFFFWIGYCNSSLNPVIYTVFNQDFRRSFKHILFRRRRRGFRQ
# [7] = inhibitors of Sendai virus-induced IRF3 signaling, primary screen, TLR/RLR signaling modifier project, cell-based, Sendai virus stimulus, luciferase, 10K MLSCN set (AID 602276;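 active means inhibition at or above 50% at 10 µM; inactive means inhibition below 50%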;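 further: firefly luciferase from ISG56 promoter only with Renilla not read in this screen; 0% = Sendai virus plus DMSO and 100% = medium plus DMSO without virus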); conditions: HEK293 RL24 IRF3 luciferase reporter, at 10 µM, stronger effect = higher value
# [8] = inhibitors of poly I:C-induced TLR3 signaling, primary screen, cell-based, poly I:C stimulus, luciferase, 10K MLSCN set (AID 602277); conditions: HEK293-TLR3 RL24 IRF3 luciferase reporter, at 10 µM, stronger effect = higher value
SMILES,cell count [1],inhibition [1],inhibition of aggregation [2],nuclei count [2] [%],inhibition [3],nuclei count [3] [%],fluorescence slope [4],NADPH fluorescence slope [5],slope [6],inhibition [7],inhibition [8]
Cc1cc(C)c(NC(=O)Cn2cc3c(n2)CCCC3)c(C)c1,738,-7.9% (inactive),-4.1% (inactive),76.3,-1.2% (inactive),110,-0.515 (inactive),-2e-05 (inactive),0.00662 (inactive),26.1% (inactive),11.6% (inactive)
Cc1csc(NC(=O)C2CCCO2)n1 (stereo not drawn),725,-11.4% (inactive),-7.3% (inactive),101,-133% (inactive),134,-0.494 (inactive),-5.6e-05 (inactive),0.00887 (inactive),-2.56% (inactive),17.7% (inactive)
CC(C)C1N=C2c3ccccc3N=C(SCc3cc(=O)n4ccccc4n3)N2C1=O (stereo not drawn),646,-10.9% (inactive),4.4% (inactive),58.8,-35.3% (inactive),90,-0.451 (inactive),2.2e-05 (inactive),0.00398 (inactive),6.75% (inactive),-22.1% (inactive)
CC(=NCC1CCNCC1)C1=C(O)CC(C)(C)CC1=O,663,-11% (inactive),-14.1% (inactive),113,12.1% (inactive),132,-0.499 (inactive),4e-06 (inactive),0.00593 (inactive),4.83% (inactive),23.6% (inactive)
Cc1ccc2[nH]c(=O)c(CN(Cc3ccc4c(c3)OCO4)Cc3nnnn3Cc3ccco3)cc2c1,638,2.2% (inactive),-15.3% (inactive),94.1,-74.1% (inactive),122,-0.622 (inactive),-7e-06 (inactive),0.00625 (inactive),9.33% (inactive),12.2% (inactive)
Cc1[nH]nc2c1C1(C(=O)N(Cc3ccc(Cl)cc3)c3ccccc31)C(C#N)=C(N)O2 (stereo not drawn),358,1.4% (inactive),-1.1% (inactive),101,-24.6% (inactive),114,-0.338 (inactive),-3.4e-05 (inactive),0.00523 (inactive),12.5% (inactive),0.315% (inactive)
Cc1ccc(OCc2nnc(SCC(=O)N3CCOCC3)n2C)cc1,594,-12.9% (inactive),6.8% (inactive),104,-58.9% (inactive),116,-0.372 (inactive),-1.9e-05 (inactive),0.00543 (inactive),-1.5% (inactive),6.14% (inactive)
O=C(CCN1C(=O)c2ccccc2C1=O)N1CCN(C(=O)c2ccccc2)CC1,548,2.5% (inactive),7.3% (inactive),98.2,-145% (inactive),118,-0.491 (inactive),-4.1e-05 (inactive),0.00673 (inactive),9.17% (inactive),19.5% (inactive)
S=C(c1cccs1)N1CCCC1,708,-25.9% (inactive),-3.8% (inactive),105,22.3% (inactive),100,-0.421 (inactive),-4e-05 (inactive),0.00656 (inactive),-7.06% (inactive),6.9% (inactive)
Cc1ccc(S(=O)(=O)N2CCN(S(C)(=O)=O)C2c2ccccc2)cc1 (stereo not drawn),464,0% (inactive),10.2% (inactive),93.5,11.6% (inactive),114,-0.372 (inactive),-4.8e-05 (inactive),0.00576 (inactive),8.09% (inactive),26.1% (inactive)
C/C=C(\C)c1nnc(NC(=O)C(C)C)s1,382,-29% (inactive),-12.2% (inactive),98.7,-50.6% (inactive),95.4,-0.474 (inactive),2.8e-06 (inactive),0.00558 (inactive),-13.7% (inactive),-7.26% (inactive)
CCn1c(=N)n(CC(O)c2ccco2)c2ccccc21 (stereo not drawn),321,-8.1% (inactive),-20.7% (inactive),87.8,-33% (inactive),110,-0.358 (inactive),-5.8e-05 (inactive),0.00623 (inactive),10.3% (inactive),24.1% (inactive)
NC(=O)c1cccc2c1C(=O)N(C1CCCCC1)C2,836,-0.6% (inactive),-14.1% (inactive),91.2,-26.1% (inactive),117,-0.569 (inactive),-1.8e-05 (inactive),0.00605 (inactive),5.66% (inactive),24.7% (inactive)
